The source of these data is PubChem BioAssay (NCI).

The panel holds about 79,000 compounds, 15% with a hit somewhere; the sample as a whole holds those more often. Unmarked numbers belong to inactive results. The source made the active and inactive calls. No stated cut-off is given here; in the data, active means growth inhibition above about 70%; inactive means the rest.

Assay [1] can be described thus: NCI Yeast Anticancer Drug Screen. Data for the rad50 strain (AID 155).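 Further: 0% = growth of vehicle-only cultures of the same strain.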 Particulars: S. cerevisiae rad50 strain growth inhibition; at 50.0 µM; hits give high values. The procedure, abridged:
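Growth of the mutant yeast was measured after compound exposure and referenced to vehicle-treated cultures.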

The nature of assay [2]: NCI Yeast Anticancer Drug Screen. Data for the mec2-1 strain (AID 157). Particulars: S. cerevisiae mec2-1 strain, at 50.0 µM, hits give high values. The procedure, abridged: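 Readout is yeast growth inhibition, normalised to vehicle-treated controls, in the mec2-1 strain exposed to compound.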
The nature of assay [3]: NCI Yeast Anticancer Drug Screen. Data for the sgs1 mgt1 strain (AID 161).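 Further: 0% = growth of cultures given vehicle only.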 Particulars: S. cerevisiae sgs1 mgt1 strain, at 50.0 µM, hits give high values. The procedure, abridged:
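Growth of a repair-deficient yeast mutant was monitored after compound treatment and expressed as inhibition relative to vehicle-treated cultures.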

A short description of assay [4]: NCI Yeast Anticancer Drug Screen. Data for the cln2 rad14 strain (AID 165).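 Further: 0% = growth equal to vehicle treated cultures.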 Particulars: S. cerevisiae cln2 rad14 strain, at 50.0 µM, hits give high values. The procedure, abridged:
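Relative to vehicle controls, growth inhibition of compound-treated cln2 rad14 yeast was recorded.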

A short description of assay [5]: NCI Yeast Anticancer Drug Screen. Data for the bub3 strain (AID 167). Particulars: S. cerevisiae bub3 mutant strain, at 50.0 µM, hits give high values. In short, it runs like this:
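Whole-cell yeast assay. The mutant strain was incubated with compounds, and growth inhibition was determined by comparison with vehicle-treated cells.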

A short description of assay [6]: NCI Yeast Anticancer Drug Screen. Data for the mlh1 rad18 strain (AID 175). Particulars: S. cerevisiae mlh1 rad18 strain growth inhibition; at 50.0 µM; hits give high values. In short, it runs like this: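 Test agents were incubated with a yeast strain of defined genotype (DNA damage repair defect). Inhibition of growth was derived by comparison with vehicle-exposed cultures.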

With `CCC(C)(O)P(=O)(O)O` (stereo unspecified), the growth inhibition in assay [1] is 5.15%; in assay [2], 7.1%; in assay [3], 0.35%; in assay [4], -30.4%; in assay [5] it was 0.85%; in assay [6], 7.6%.
Turning to `Cc1ccc2nc(N(C)C)nc(N)c2c1`, the growth inhibition in assay [1] was -7.95%; in assay [2], 2.05%; in assay [3], -5.45%; in assay [4], -7.85%; in assay [5], -8.3%; in assay [6] it was -6.2%.
For `O=c1[nH][nH]c(=O)c2c1ccc1oc3ccccc3c12`, the growth inhibition in assay [1] was -13.8%; in assay [2], 0.55%; in assay [3], -20.7%; in assay [4], 28.2%; in assay [5], 2.55%; in assay [6] it was 4.4%.
With `NC(=O)OC1CCN(c2cccc(Cl)c2)C1` (stereo unspecified), the growth inhibition in assay [1] was -8.1%; in assay [2], -22.3%; in assay [3] it was -16.1%; in assay [4] it was 23.5%; in assay [5] it was -18.8%; in assay [6], 1.75%.
In the case of `O=C(NC(=O)c1cccc(Cl)c1)Nc1ccccc1`, the growth inhibition was 3.1% in assay [1]; -15.1% in assay [2]; -19.6% in assay [3]; -22% in assay [4]; -10.7% in assay [5]; -5.15% in assay [6].
As to `COc1cc2c(cc1OCc1ccccc1)C(c1cc(OC)c(OC)c(OC)c1)=C1C(=O)OCC1C2` (stereo unspecified), the growth inhibition in assay [1] was 9.4%; in assay [2] it was -1.1%; in assay [3], -16.4%; in assay [4], -7.2%; in assay [5] it was -1.25%; in assay [6] it was 1%.
As for `CC(=O)OCC1OC(c2ccccc2)C/C(=N/O)C1OC(C)=O` (stereo unspecified), the growth inhibition in assay [1] is 90.8% (active); in assay [2], 98.5% (active); in assay [3], 97.8% (active); in assay [4], 96.8% (active); in assay [5] it was 87.8% (active); in assay [6] it was 97.7% (active).
Turning to `CCN1c2ccccc2CC(CCN(C)Cc2ccccc2)(C(N)=O)c2ccccc21` (stereo unspecified), the growth inhibition in assay [1] is 26.1%; in assay [2], -1.15%; in assay [3], -7.7%; in assay [4], 7.45%; in assay [5] it was 5.3%; in assay [6], -6.05%.
For `CS(=O)(=O)OC1CC/C=C\CCC1OS(C)(=O)=O` (stereo unspecified), the growth inhibition was 1.3% in assay [1]; 14.5% in assay [2]; 12.3% in assay [3]; -9.35% in assay [4]; -15.4% in assay [5]; -15.6% in assay [6].
With `O=S(=O)(OCCCC1CC2C=CC1C2)c1ccc(Br)cc1` (stereo unspecified), the growth inhibition is -1.7% in assay [1]; -12.2% in assay [2]; -17.6% in assay [3]; -7.05% in assay [4]; 1.85% in assay [5]; 2.45% in assay [6].
Consider `CCOC(=O)c1cnc2c(ccc3ncccc32)c1Cl`, for which the growth inhibition in assay [1] is -13.9%; in assay [2], -7.45%; in assay [3], 15.8%; in assay [4], 25.2%; in assay [5], 7%; in assay [6], 27.1%.
Turning to `O=C(O)CCN1CCSC1=O`, the growth inhibition is 7.15% in assay [1]; 12.6% in assay [2]; -4.3% in assay [3]; 3.75% in assay [4]; 2.35% in assay [5]; 1.8% in assay [6].
Regarding `CC1C(c2ccccc2)(N(C)C)CS1(=O)=O` (stereo unspecified), the growth inhibition was -3.15% in assay [1]; -8.5% in assay [2]; -6.4% in assay [3]; -74.7% in assay [4]; 12.7% in assay [5]; -8.6% in assay [6].
Take `CC1=C2C(=O)O[C@@H](c3ccoc3)[C@]2(C)CCC1`: the growth inhibition in assay [1] was 15.3%; in assay [2], -6.8%; in assay [3], 14.1%; in assay [4], -8.9%; in assay [5], 0.35%; in assay [6], 16.6%.
With `Cc1c2c(=O)oc3ccc(Cl)cc3c2nn1-c1ccccc1`, the growth inhibition in assay [1] was -13.9%; in assay [2], -9.4%; in assay [3] it was -11.8%; in assay [4], -7.8%; in assay [5], -25.7%; in assay [6], -9.65%.
Regarding `O=c1[nH]cnc2c1ncn2CCCCc1ccccc1`, the growth inhibition in assay [1] was 8.4%; in assay [2] it was -5.25%; in assay [3] it was 8.45%; in assay [4], 0.9%; in assay [5], 5.7%; in assay [6] it was 14.8%.
`CCC1CN1C(=O)c1cc(C(=O)N2CC2CC)cc(C(=O)N2CC2CC)c1` (stereo unspecified): the growth inhibition was 3.2% in assay [1]; 15.7% in assay [2]; 5.5% in assay [3]; 24.3% in assay [4]; -5.75% in assay [5]; 20% in assay [6].
In the case of `N#CNC(=O)c1ccc(Cl)cc1`, the growth inhibition is -2.8% in assay [1]; -12.5% in assay [2]; -11.1% in assay [3]; -21.4% in assay [4]; -14.4% in assay [5]; -0.4% in assay [6].
Consider `C/C(O)=C(/C=NC(=S)c1ccncc1)C(=O)Nc1ccccc1`, for which the growth inhibition is -36.8% in assay [1]; -1.8% in assay [2]; -49% in assay [3]; -26.5% in assay [4]; -45.1% in assay [5]; -36.3% in assay [6].
On to `C=C(C)[C@@H]1CC=C(CO)CC1`, for which the growth inhibition in assay [1] was 15.7%; in assay [2] it was -1.95%; in assay [3], 0.45%; in assay [4], 22.1%; in assay [5] it was 28.3%; in assay [6] it was 8.4%.
Regarding `O=C(OCC(F)(F)C(F)(F)C(F)(F)C(F)(F)C(F)(F)C(F)F)OCC(F)(F)C(F)(F)C(F)(F)C(F)(F)C(F)(F)C(F)F`, the growth inhibition in assay [1] is 0.1%; in assay [2] it was 9.05%; in assay [3], -5.45%; in assay [4], -3.65%; in assay [5], -0.6%; in assay [6] it was 0.95%.
